Pf growth 48h: Primary qHTS for delayed death inhibitors of the malarial parasite plastid, 48 hour incubation; hit rate 5.9% among 310,000; P. falciparum luciferase growth in erythrocytes, 48 h; Potency, µM (top dose mostly 28.7 µM), for the others: top-dose activity change, negative = inhibition, hits mostly inhibitors; AID 504832, 2011; further: on the % scale 0 is the no-effect control and ±100 the full control effect
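Growth was read as firefly luciferase luminescence after a 48 h, 37 C, 5% CO2 exposure of compounds to reporter-bearing P. falciparum cultures (0.1% parasitemia, 2% hematocrit final) in Albumax-supplemented RPMI 1640.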
SARS PLpro yeast: qHTS of Yeast-based Assay for SARS-CoV PLP | hit rate 0.19% among 330,000 | S. cerevisiae expressing SARS-CoV PLpro, growth rescue | Potency, µM (series often up to 32.9 µM), inactives show at the highest dose activity, positive = growth rescue, hits mostly activators; calls by dose curve; further: 0% is about no effect; nearly all actives have a fitted effect of over 55% in size
Pf growth 96h: Primary qHTS for delayed death inhibitors of the malarial parasite plastid, 96 hour incubation; P. falciparum luciferase reporter growth, 96 h; Potency, µM (titrated, usually from 28.7 µM), for inactives: top-dose activity change, negative = inhibition, usual class: inhibitors; hit rate 6.9% among 320,000; further: on the % scale 0 is the no-effect control and ±100 the full control effect
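Erythrocytes infected with luciferase-expressing P. falciparum were dispensed at 2% hematocrit and 0.05% parasitemia (final), then incubated with compounds 96 hours at 37 C in 5% CO2. Luminescence after detection reagent addition reported growth.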
AMA1 RON2 block: qHTS for Inhibitors of AMA1-RON; Towards Development of Antimalarial Drug Lead: Primary Screen; Plasmodium falciparum AMA1 (3D7) - RON2 peptide interaction; AlphaScreen AMA1-biotinylated RON2 peptide binding; Potency, µM (doses to about 58.2 µM), without a hit: at the highest dose activity change, negative = inhibition, most hits filed as inhibitors; hit rate 0.2% among 360,000;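 further: 0% = vehicle wells and -100% = peptide control; nearly all actives have a fitted effect of over 45% in size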
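AMA1 (3D7) with his tag at 25 nM final met compounds first, then biotinylated RON2 peptide at 25 nM; detection used donor plus acceptor beads, 10 µg/mL apiece, read by AlphaScreen after 30 min at room temperature.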
HCV inhibitor: qHTS Assay for Inhibitors of Hepatitis C Virus (HCV). Huh7.5.1 HCVcc-Cre infection, luciferase reporter, 44 h. Potency, µM (highest dose often 41.8 µM), for inactives: top-dose activity change, negative = inhibition, hits mostly inhibitors. hit rate 3.4% among 340,000. AID 651820, 2012; further: on the % scale 0 is the no-effect control and ±100 the full control effect
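Compounds are dispensed onto cells plated 4 h earlier at 1,000 per well, with HCVcc-Cre virus (about 0.5 moi) added next. Following 44 h of culture, luminescent signal is measured for 15 sec after 15 min with substrate at room temperature.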
NS1 function inh: qHTS Assay for Inhibitors of Influenza NS1 Protein Function | Potency, µM (highest dose often 46.1 µM), inactives show at the top dose activity, positive = more growth | hit rate 0.4% among 270,000 | AID 2326, 2010; calls by dose curve; further: actives are rising curves; nearly all actives have a fitted effect of over 50% in size
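A cell-based growth assay was used: compounds that relieve NS1-induced slow growth of budding yeast raise OD600. Assay medium was yeast nitrogen base with ammonium sulphate and -URA supplement, pH 6.0, with 2% galactose.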
The depositor's hits bear a star; ? = inconclusive; . = no result shown; [ ] = another dose, or the depositor's remark. A selection: hits, their analogues and other compounds. The true share with any hit is near 12%. Unless noted, the call rests on the fitted dose curve; in most records, active means well fitted curve in the direction sought with a large enough effect; inconclusive means small, poorly fitted or top-dose-only effect, or another doubt; inactive means no such curve, though single readings can be large; an effect the other way counts as inactive or inconclusive. Potency means the concentration at half of the fitted maximal effect.

SMILES	Pf growth 48h	SARS PLpro yeast	Pf growth 96h	AMA1 RON2 block	HCV inhibitor	NS1 function inh
CCOC(=O)COc1ccccc1/C=C1/NC(=O)NC1=O	14%	2%	10µM*	-3%	-15%	3%
O=C(Nc1ccc(N2CCCC2)c(Cl)c1)c1ccco1	-4%	-5%	13%	-17%	?	-48%
CCc1nnc(NC(=O)CSc2sc3c(O)cc(=O)[nH]c3c2C#N)s1	26%	0%	?	10µM*	9%	23%
c1ccc2c(-c3nc(C4CCCCC4)no3)cc(-c3ccncc3)nc2c1	2.6µM*	-4%	?	1%	8.9µM*	-61%
COc1cc(C=O)ccc1OCCSc1ccc(Cl)cc1	50%	-1%	33%	28%	7%	-126%
CCOc1ccc(CC(=O)Nc2c3c(nn2C(C)(C)C)CS(=O)(=O)C3)cc1	-11%	-3%	-24%	12%	-1%	1%
Cc1cc([N+](=O)[O-])nn1Cc1ccc(C(=O)N/N=C/c2ccc(F)cc2)cc1	-1%	-1%	-2%	-3%	-23%	4%
O=C(Nc1ccc(N2CCCCC2)cc1)c1ccc([N+](=O)[O-])o1	-23%	-5%	?	-27%	?	-32%
CCOC(=O)c1c(NC(=O)CSc2nnc(C)o2)sc(C)c1C	-23%	1%	41%	-4%	-23%	-37%
C=C1CCN(C(C)C(=O)O)S(=O)(=O)c2ccccc21 (stereo not given)	16%	0%	-3%	6%	1.4µM*	8%
COc1cc(/C=C2\CCC(C3CCCC3)C2=O)ccc1OC(C)C (stereo not given)	2.1µM*	-1%	?	9%	4%	-2%
COc1ccc(NC(=O)c2sccc2SCc2cccc(C(F)(F)F)c2)cc1	?	-3%	?	22%	?	5%
Clc1ccc(OCCCn2ccnc2)c(Br)c1	?	-30%	-33%	-16%	?	-20%
CCOc1cc(C(=O)CSc2nnc(CNc3ccc(Cl)cc3)o2)ccc1NC(=O)CC	?	14%	?	13%	11µM*	?
COc1cc(NC(=O)c2ccnnc2)cc(C(=O)Nc2cccc(C(F)(F)F)c2)c1	9.3µM*	0%	4.1µM*	-8%	?	3%
C/C(CC(=O)Nc1cccc2c1CCCC2)=N\NC=O	-4%	-2%	24%	-14%	-1%	3%
COC(=O)c1ccc(C23CC4(C2)[C@H](CN(Cc2cccnc2)[C@@H]4c2ccccc2)C3c2ccccc2)cc1 (stereo not given in full)	7.4µM*	-6%	8.3µM*	-16%	-17%	-2%
CCn1c(SC(C)C(=O)NC2CCCc3ccccc32)nnc1-c1cccs1 (stereo not given)	.	5%	17µM*	38%	6%	0%
Cc1cc(CNC(=O)COC(=O)Cn2[nH]c(=O)c3ccccc3c2=O)cc(C)c1O	?	1%	1%	-11%	-6%	.
CCN(Cc1nc2ccccc2c(=O)[nH]1)C(=O)COc1ccccc1-c1ccccc1	13µM*	-5%[6.58 µM]	9.3µM*	92%	?	.
COc1ccc(NC(=S)N2CCN(S(=O)(=O)c3ccccc3)CC2)cc1	9%	-2%	10µM*	-8%	12%	10%
O=C(Nc1ccc2ccccc2n1)c1ccccc1Br	83%	-3%	160%	1%	?	3%
CC(C)=NOCC(=O)Nn1c(COc2c(C)cccc2C)nc2ccccc2c1=O	7%	-2%	17%	27%	18%	-5%
COC(=O)c1c(C)cc(C)c2c1CC(C)(C)C2=O	139%	0%	?	6%	19%	3%
CC(=O)Nc1c(-c2ccccc2)c2cc(Br)ccc2[nH]c1=O	0%	3%	?	-3%	2%	6%
SMILES	Pf growth 48h	SARS PLpro yeast	Pf growth 96h	AMA1 RON2 block	HCV inhibitor	NS1 function inh
Cc1ccc(Cn2c(=N)c(C#N)cc3c(=O)n4cccc(C)c4nc32)cc1	10%	0%	15µM*	.	.	0%
N=c1n(Cc2ccccc2)c2ccccc2n1Cc1ccccc1	10µM*	16%	?	4%	?	-22%
Cn1c2ccccc2c2c(C(=O)NCC3CCCO3)cn(C3CCCC3)c(=O)c21 (stereo not given)	?	-2%	4.1µM*	-2%	?	-14%
Oc1ccc(-n2nnnc2SCc2ccccc2Br)cc1	?	-17%	13µM*	37%	-9%	-57%
Cc1ccc2nc(NC(=O)C3CCN(S(=O)(=O)c4cccs4)CC3)sc2c1	?	-19%	0%	-12%	13µM*	-31%
O=C(C1CC(=O)N(c2ccc(F)cc2)C1)N1CCC(c2nc3ccccc3[nH]2)CC1 (stereo not given)	?	2%	8.3µM*	-7%	8%	.
CCc1ccc2nc(NC(=O)c3ccc(N4C(=O)CCC4=O)cc3)sc2c1	37%	0%	48%	7%	?	7%
Cc1ccc(CNC(=O)c2oc3ccc(S(=O)(=O)N4CCOCC4)cc3c2C)cc1	?	0%	.	8%	?	5%
Cc1nnc(Nc2ccc(C(=O)O)cc2)[nH]c1=O	4%	3%	3%	-2%	4%	11%
O=C(CCc1ccccc1)NNC(=O)COc1ccc(Br)cc1	7%	0%	4%	11%	11µM*	0%
COc1ccc(-c2csc(C3=C(O)CN(CCCN4CCCC4=O)C3=N)n2)cc1OC	-1%	-1%	9%	24%	5%	.
Cc1c(C(=O)N2CCOCC2)sc(NC(=O)c2ccc([N+](=O)[O-])cc2)c1C#N	-17%	-11%	29%	9%	-16%	1%
O=C1CCCc2oc3c(cc(NS(=O)(=O)c4ccc5c6c(cccc46)C(=O)N5)c4ccccc43)c21	?	-1%	12µM*	-15%	?	22%
CCOC(=O)C1=C(Cc2ccc(F)cc2)C(=O)c2ccccc2C1=O	.	-34%	8.3µM*	-28%	7.9µM*	-187%
CN(C(=O)c1cccc(Br)c1)C1CCS(=O)(=O)C1 (stereo not given)	11%	3%	11%	-5%	15%	.
O=C(/C=C/c1ccc([N+](=O)[O-])s1)N1CCCC1	13µM*	-7%	10µM*	-1%	?	.
